Measurements reported in PubChem BioAssay (EPA / NIEHS).
Results filed as inconclusive are left out. Calls of active or inactive are those of the source. Rule for the calls: active = hit-call score of the fitted dose curve at least 0.9, where 1 is the maximum; inconclusive = response in the unintended direction; inactive = score below 0.9.

The compounds below were run on sulfotransferase (SULT2A), SULT2A1 (gene 6822) (assay: CLD_SULT2A_48hr: CellzDirect (CLD) Gene Expression Assay for sulfotransferase (SULT2A) at 48 hours (AID 2283710);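 note: hits raise SULT2A1 transcript above the 0.2% DMSO vehicle baseline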).
Outline: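 SULT2A1 transcript measured by qNPA chemiluminescence in human primary hepatocyte cultures after 48 h, with fresh dosing solutions on two consecutive days; gain-of-signal fitting against 0.2% DMSO vehicle; cytotoxicity annotated from phase-contrast morphology.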

| Structure (SMILES) | outcome |
| --- | --- |
| CCNc1nc(Cl)nc(NC(C)(C)C#N)n1 | inactive |
| CCOP(=S)(OCC)Oc1ccc2c(C)c(Cl)c(=O)oc2c1 | inactive |
| COP(=O)(OC)SCn1c(=O)oc2cc(Cl)cnc21 | inactive |
| CON=C(C(=O)OC)c1ccccc1CON=C(C)c1cccc(C(F)(F)F)c1 | inactive |
| CCOP(=O)(NC(C)C)Oc1ccc(SC)c(C)c1 (stereo unspecified) | inactive |
| O=C(O)c1cc(Oc2ccc(C(F)(F)F)cc2Cl)ccc1[N+](=O)[O-] | inactive |
| CCc1cccc(C)c1N(C(=O)CCl)C(C)COC (stereo unspecified) | inactive |
| C[N+]1(C)CCCCC1 | inactive |
| CN(C)C(=O)Nc1cccc(C(F)(F)F)c1 | inactive |
| COc1cc(OC)nc(Sc2cccc(Cl)c2C(=O)O)n1 | inactive |
| CCCCOC(=O)[C@@H](C)Oc1ccc(Oc2ccc(C#N)cc2F)cc1 | inactive |
| CCOP(=S)(OCC)Oc1cc(C)nc(C(C)C)n1 | inactive |
| CC(=NC#N)N(C)Cc1ccc(Cl)nc1 | inactive |
| COc1ccc(C(=CC(=O)N2CCOCC2)c2ccc(Cl)cc2)cc1OC | inactive |
| CC(C)N(C(=O)SCC(Cl)=C(Cl)Cl)C(C)C | inactive |
| CCCCOC(=O)c1ccccc1C(=O)O | inactive |
| Cc1cc(C2CC2)nc(Nc2ccccc2)n1 | inactive |
| C=C(C)[C@H]1Cc2c(ccc3c2O[C@@H]2COc4cc(OC)c(OC)cc4[C@@H]2C3=O)O1 | inactive |
| CCCSP(=O)(OCC)Oc1ccc(Br)cc1Cl (stereo unspecified) | inactive |
| CNc1cnn(-c2cccc(C(F)(F)F)c2)c(=O)c1Cl | inactive |
| CC(C)=CC1C(C(=O)OCN2C(=O)C3=C(CCCC3)C2=O)C1(C)C (stereo unspecified) | inactive |
